# PubChem BioAssay (EPA / NIEHS)
# The source made the active and inactive calls. Rule for the calls: active = hit-call score of the fitted dose curve at least 0.9, where 1 is the maximum; inactive = score below 0.9.
# Assay: ATG_BRE_CIS: Attagene CIS-FACTORIAL HepG2 Assay for human Bone Morphogenetic Protein (BMP) Response Element (BRE) (AID 2282933)
# Conditions: HepG2 BMP response element reporter, Attagene transcription factor profiling; actives raise or lower the signal
# Experimental: ATG_CIS is a cell-based, multiplexed-readout assay that uses HepG2, a human liver cell line, with measurements taken at 24 hours after chemical dosing in a 24-well plate.ATG_BRE_CIS is one of 52 assay component(s) measured or calculated from the ATG_CIS assay. It is designed to make measurements of mRNA induction, a form of inducible reporter, as detected with fluorescence intensity signals by Reverse transcription polymerase chain reaction (RT-PCR) and Capillary electrophoresis technology.Data from the assay component ATG_BRE_CIS was analyzed into 1 assay endpoint. This assay endpoint, ATG_BRE_CIS, was analyzed with bidirectional fitting relative to DMSO as the negative control and baseline of activity. Using a type of inducible reporter, measures of mRNA for gain or loss-of-signal activity can be used to understand the reporter gene at the transcription factor-level as they relate to the gene SMAD1. Furthermore, this assay endpoint can be referred to as a primary readout, because this assay has produced multiple assay endpoints where this one serves a reporter gene function. To generalize the intended target to other relatable targets, this assay endpoint is annotated to the dna binding intended target family, where the subfamily is Smad protein.
# Human liver HepG2 cells are transiently transfected with multiple reporter transcription units (MRTUs) in 6-well plates using FuGene 6 reagent (Roche; 3 ml FuGene/1 mg DNA). The MRTU constructs are regulated by a cis-regulating element (promoter). […] A major difference between the CIS and TRANS system is that in CIS activities of endogenous TFs are measured, whereas the TRANS assay evaluates changes in activities of exogenous, chimeric NR-Gal4 proteins. […] At the end of 24 hour incubation, total RNA was isolated using TriZol reagent (Invitrogen). The isolated RNA is then reverse-transcribed using oligo(dT) primer and Mo-MLV reverse transcriptase (Invitrogen) with DNAse I (Ambion) treatment for 30 min. The one-tenth of the produced cDNA was amplified by PCR using Taq DNA polymerase (Invitrogen) and two reporter sequence-specific primers. The PCR products were fluorescently labeled by primer extension with 6-arboxyfluorescein (6-FAM) 5'-labeled reporter sequence-specific primer (2 min at 95 C, 20 s at 68 C and 10 min at 72 C) and these products were digested with 5U of HpaI (New England Biolabs) for 2h at 37 C. The fragments were purified using Qiaquick PCR columns (Qiagen), analyzed on an ABI 3130xL genetic analyzer (Applied Biosystems) with peak positions identified by using a set of X-rhodamine (ROX)-labeled MapMarker1000 molecular weight standards (BioVentures). The raw capillary electrophoresis data was processed using Attagraph software (Attagene).
Structure (SMILES),outcome,AC50
O=C(O)CC(O)C(=O)O (stereo not given),inactive,–
CC/C(=C\C(=N/O)C(N)=O)C(C)[N+](=O)[O-] (stereo not given),inactive,–
Cn1cnc([N+](=O)[O-])c1Sc1ncnc2nc[nH]c12,inactive,–
COC(=O)CC(=O)OC,inactive,–
Cc1[nH]cnc1C[C@H]1CCc2c(C)c3ccccc3n2C1=O,–,29.7 µM (active)
CC(C)c1cccc(C(C)C)c1N1C(=O)c2ccc(O)cc2C1=O,inactive,–
COCCOc1cc2cc(C(=O)NC3CCN(C(C)C)CC3)n(CC(=O)Nc3ccc(Cl)cn3)c2cn1,inactive,–
O=C(O)CCN(C1(C(=O)NO)CCCC1)S(=O)(=O)c1ccc(Oc2ccc(F)cc2)cc1,inactive,–
CCOCCOCCOCCO,inactive,–
Cn1c(=O)c2c(ncn2C)n(C)c1=O,inactive,–
O=C1CCC(N2C(=O)c3ccccc3C2=O)C(=O)N1 (stereo not given),inactive,–
CC[C@H]1CC[C@H](NCc2cc3c(cc2OC)[C@H]2C[C@H]2C(=O)N3C)[C@H](c2ccccc2)N1,inactive,–
CCOc1cccc(-n2cc(C(=O)N3CCN(c4cc(C(=O)O)c5ccccc5c4)CC3)nc2-c2ccc(C)cc2)c1,–,54.7 µM (active)
CC(C)=CCC/C(C)=C/CO,inactive,–
CCOC(=O)CC(CC(=O)OCC)(OC(C)=O)C(=O)OCC,inactive,–
C[C@](N)(Cc1ccc(O)c(O)c1)C(=O)O,inactive,–
CC(=O)OCCC(C)C,inactive,–
CC(O)CN(CCN(CC(C)O)CC(C)O)CC(C)O (stereo not given),inactive,–
CCCCC(CC)COC(=O)CCCCCCCCC(=O)OCC(CC)CCCC (stereo not given),inactive,–
CC1(C)C(=O)N(Br)C(=O)N1Br,inactive,–

Structure (SMILES),outcome,AC50
Oc1ccc2c(c1)-c1ccccc1C2,–,84.4 µM (active)
COc1ccc2sc(C(=O)Nc3nnn[nH]3)c(OC(C)C)c2c1,–,41.8 µM (active)
Cc1ccc(N)cc1O,inactive,–
CC(C)CC(C)(O)C#CC(C)(O)CC(C)C (stereo not given),inactive,–
CC(C)CCO,inactive,–
O=P(OC(CCl)CCl)(OC(CCl)CCl)OC(CCl)CCl,–,70.4 µM (active)
COC(=O)c1ccccc1O,inactive,–
O=C(CCCCCCCCc1cccnc1)N1CCC(C=C(c2ccccc2)c2ccccc2)CC1,–,3.07 µM (active)
CCOC(=O)COc1ccc2c(c1)CC(NCC(O)c1cccc(Cl)c1)CC2 (stereo not given),inactive,–
CC(C)=CCC/C(C)=C\CO,inactive,–
Cc1ccc(C)c(O)c1,inactive,–
CC[C@H](C)C(=O)O[C@H]1C[C@@H](C)C=C2C=C[C@H](C)[C@H](CC[C@@H]3C[C@@H](O)CC(=O)O3)[C@H]21,inactive,–
COc1cccc(-c2ccc(/C=C\CN3CCCCCC3)cc2Cl)c1,–,17.4 µM (active)
Nc1cccc(N)c1,inactive,–
Clc1nc(Cl)c(Cl)c(Cl)c1Cl,inactive,–
CC(=O)c1ccc2c(c1)[C@H](NC(=O)c1ccc(F)cc1)[C@@H](O)C(C)(C)O2,inactive,–
O=C(OC[C@H]1O[C@@H](OC(=O)c2cc(O)c(O)c(OC(=O)c3cc(O)c(O)c(O)c3)c2)[C@H](OC(=O)c2cc(O)c(O)c(OC(=O)c3cc(O)c(O)c(O)c3)c2)[C@@H](OC(=O)c2cc(O)c(O)c(OC(=O)c3cc(O)c(O)c(O)c3)c2)[C@@H]1OC(=O)c1cc(O)c(O)c(OC(=O)c2cc(O)c(O)c(O)c2)c1)c1cc(O)c(O)c(OC(=O)c2cc(O)c(O)c(O)c2)c1,inactive,–
CN(C)c1ccc(Cc2ccc(N(C)C)cc2)cc1,–,61.9 µM (active)
CN(C)c1ccc(N=NS(=O)(=O)O)cc1,inactive,–
CC[C@H]1OC(=O)[C@H](C)[C@@H](O[C@H]2C[C@@](C)(OC)[C@@H](O)[C@H](C)O2)[C@H](C)[C@@H](O[C@@H]2O[C@H](C)C[C@H](N(C)C)[C@H]2O)[C@](C)(O)C[C@@H](C)C(=O)[C@H](C)[C@@H](O)[C@]1(C)O,inactive,–
